Records with an inconclusive call do not appear. The source made the active and inactive calls.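 Rule for the calls, unless noted: active = viability at or below 30% in both replicate assays; inconclusive = viability at or below 30% in just one of the two assays; inactive = the rest.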
Columns and labels:
[1] = reduced viability of SK-BR-3 breast cancer cells – cell-based, 24 h, human, pilot screen (AID 572;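 active = viability at or below 10% of carrier control in both of two separate runs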;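 note: compound exposure lasted between 18 and 24 h rather than exactly 24 h; 100% = carrier-treated control wells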); conditions: SK-BR-3 viability, CellTiter-Glo luminescence, at 10 µM, stronger effect = lower value
[2] = HUVEC growth inhibition – cell-based, human, primary screen (AID 575); conditions: HUVEC proliferation, CellTiter-Glo luminescence, 72 h; at 10 µM; stronger effect = lower value;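 note: 100% = median of untreated cell wells with 0.1% DMSO on each plate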
[3] = H69AR cell proliferation blockers – human, duplicate replicates, primary screen (AID 580;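 active = viability at or under a set limit in both replicates, limit being median viability minus 3 SD, cut at about 48% in these data, passing the limit was not always enough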;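 note: 100% = mean luminescence of untreated wells and 0% = no signal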); conditions: H69AR lung tumor cells viability, ATP luminescence, 72 h; at 10 µM; stronger effect = lower value
[4] = MRP1 drug-resistance reversers in H69AR cells – cell-based, doxorubicin co-treatment, pilot screen (AID 601;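 active = viability loss from added drug above about 55%, and viability with drug at most 40%, in both replicates, limit read from the data, passing the limit was not always enough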); conditions: CellTiter-Glo, 72 h, at 10 µM; for differential viability (reversal): stronger effect = higher value
[5] = yeast transport mutant growth inhibition pilot in 384-well plates, post-Golgi transport modulator project (AID 636; in the data active = inhibition above about 31%); conditions: absorbance 615 nm, about 18 h, stronger effect = higher value
[6] = growth suppression of yeast trafficking mutant, preliminary HTS, modulators of trafficking downstream of Golgi apparatus project, 1536-format plate, OD 615 nm (AID 637; in the data active = inhibition above about 30%); conditions: yeast transport mutant growth, absorbance 615 nm, 18 h; stronger effect = higher value
[7] = S. cerevisiae growth inhibition in permissive medium (OD615), pilot counter-assay for S. cerevisiae lifespan shortening project, permissive growth control (AID 705;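 active = growth inhibition above 25% in both replicates, a cutoff set 3 SD above the mean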); conditions: OD615, 24 h, at 10 µM, stronger effect = higher value
[8] = S. cerevisiae growth inhibition in restrictive medium, OD615, pilot screen, restrictive growth control, yeast lifespan reduction project (AID 706;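 active = growth inhibition above a set limit, 3 SD over mean compound inhibition, in both replicates, cut at about 43% in these data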;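 note: modified DeaD lifespan yeast strain shifted to restrictive glucose medium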); conditions: OD615, 48 h, at 10 µM, stronger effect = higher value
[9] = doxorubicin toxicity protection in MRP-1 cells – H69AR cells, CellTiter-Glo, duplicate, MRP-1 activator project, pilot screen (AID 807;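 active = viability increase at or above a cutoff of the median across tested compounds plus 3 SD, cut at about 8.5% in these data, passing the limit was not always enough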;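 note: compound pretreatment 18-22 h then 72 h combined with doxorubicin; 0% = doxorubicin alone and 100% = vehicle without doxorubicin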); conditions: H69AR viability with doxorubicin, CellTiter-Glo luminescence; at 10 µM; stronger effect = higher value
[10] = viability of HCT116 without oncogenic beta-catenin – human colon tumor cells, pilot screen (AID 823;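 active = cell viability at or below a set limit in both duplicate runs, the limit being the all-compound median minus 4 SD, cut at about 23% in these data, passing the limit was not always enough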;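 note: 0% = wells killed by 20 µM Hyamine and 100% = untreated DMSO cell wells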); conditions: HCT116 beta-catenin knockout viability, CellTiter-Glo, 60 h; at 10 µM; stronger effect = lower value
[11] = viability of PTEN-null HCT116 cells – cell-based, HCT116 clonal line, CellTiter-Glo, pilot screen (AID 824;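 active = viability at or below 27.92% in each of two runs, the all-compound median minus 4 SD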;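 note: 0% = 20 µM Hyamine control and 100% = vehicle cell control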); conditions: HCT116 PTEN-deleted viability, 60 h, at 10 µM, stronger effect = lower value
[12] = RAM pathway blockade in budding yeast – dse1pr::URA3 reporter, 5-FOA selection, pilot screen (AID 869;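 active = inhibition over a set limit, the all-compound mean plus 3 SD, in both replicate runs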;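 note: 0% = DMSO wells with no growth and 100% = 10 µM 1-NA-PP1 with full growth; RAM network block rescues cells from 5-FOA so hits raise OD615 growth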); conditions: S. cerevisiae dse1pr::URA3 5-FOA growth, OD615, 2 d; at 10 µM; stronger effect = higher value; strain carries analog-sensitive mutant Cbk1 kinase
[13] = RAM signaling pathway blockade in yeast – S. cerevisiae, Pdr1DBD-CYC8 efflux-inhibited sensitized strain, primary screen (AID 1298;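 active = RAM network inhibition above 8.4% in each of two replicates, 3 SD over the compound average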;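 note: 0% = DMSO untreated cells without growth and 100% = 10 µM 1-NA-PP1 full growth; higher means more yeast growth rescued from 5-FOA killing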); conditions: S. cerevisiae cbk1-as DSE1-URA3 strain, 5-FOA growth OD615, 2 d; at 50 µM; stronger effect = higher value
[14] = H69AR cells + 2 uM doxorubicin, measured here: viability with 2 uM doxorubicin, stronger effect = lower value
[15] = H69AR cells, compound alone cytotoxicity

Row | Structure (SMILES) | viability [1] | viability [2] | viability [3] | differential viability (reversal) ([4]; H69AR cells + 2 uM doxorubicin) | viability [4, 14] [%] | viability [4, 15] [%] | inhibition [5] | inhibition [6] | growth inhibition [7] | growth inhibition [8] | viability increase [9] | viability [10] | viability [11] | inhibition [12] | RAM network inhibition [13]
1 | O=C(CCNS(=O)(=O)c1cccs1)Nc1ccccc1F | 81% (inactive) | 121% (inactive) | 108% (inactive) | 8.57% (inactive) | 99.2 | 108 | -6.49% (inactive) | 0.55% (inactive) | -26.3% (inactive) | -12.8% (inactive) | -0.31% (inactive) | 90.8% (inactive) | 92.8% (inactive) | 0.805% (inactive) | 2.55% (inactive)
2 | CC1=C(C(N)=O)C(c2ccccn2)n2nc(SCc3ccccc3)nc2N1 (stereo not given) | 88% (inactive) | 94% (inactive) | 93.8% (inactive) | -2.02% (inactive) | 95.9 | 93.8 | -3.92% (inactive) | -5.64% (inactive) | -2.97% (inactive) | 3.69% (inactive) | 2.38% (inactive) | 102% (inactive) | 95.6% (inactive) | 0.46% (inactive) | 2.59% (inactive)
3 | O=C(COc1ccc(F)cc1)Nc1ccc(-n2cnnn2)cc1 | 103% (inactive) | 107% (inactive) | 93.1% (inactive) | 12% (inactive) | 81.1 | 93.1 | -4% (inactive) | -1.27% (inactive) | 2.42% (inactive) | 2.31% (inactive) | 3.62% (inactive) | 102% (inactive) | 100% (inactive) | 0.61% (inactive) | 0.57% (inactive)
4 | CCOC(=O)c1cc(NC(=O)SCC(=O)O)c(C)nc1C | 82% (inactive) | 123% (inactive) | 88.1% (inactive) | 2.72% (inactive) | 85.4 | 88.1 | 2.34% (inactive) | -1.64% (inactive) | 0.31% (inactive) | 0.73% (inactive) | 2.31% (inactive) | 96.1% (inactive) | 101% (inactive) | 0.56% (inactive) | 0.38% (inactive)
5 | CC(C)C(CO)NC(=O)CC(=O)NC(CO)C(C)C (stereo not given) | 93% (inactive) | 101% (inactive) | 103% (inactive) | 21.4% (inactive) | 81.4 | 103 | -4.8% (inactive) | -0.91% (inactive) | -4.75% (inactive) | -1.44% (inactive) | -0.9% (inactive) | 105% (inactive) | 97.3% (inactive) | 2.15% (inactive) | 6.33% (inactive)
6 | COc1ccc(N2CCN(C(=O)CSc3ccccc3)CC2)cc1 | 113% (inactive) | 103% (inactive) | 95.5% (inactive) | 12.5% (inactive) | 83 | 95.5 | -8.13% (inactive) | -2.18% (inactive) | 3.53% (inactive) | 11.6% (inactive) | -3.92% (inactive) | 93.2% (inactive) | 85.9% (inactive) | 1.16% (inactive) | 3.22% (inactive)
7 | COc1cc(C(=O)NCCc2ccc3c(c2)OCCO3)ccc1OCC(=O)N1CCOCC1 | 100% (inactive) | 112% (inactive) | 93.3% (inactive) | 1.3% (inactive) | 92 | 93.3 | -5.95% (inactive) | -6.55% (inactive) | -14.7% (inactive) | -16% (inactive) | -2.17% (inactive) | 97.6% (inactive) | 96.3% (inactive) | 1.68% (inactive) | 1.5% (inactive)
8 | COc1ccccc1N1CCN(C(=O)C2CCN(S(=O)(=O)c3ccc(F)cc3)CC2)CC1 | 73% (inactive) | 70.8% (inactive) | 87.5% (inactive) | 6.62% (inactive) | 80.8 | 87.5 | -0.27% (inactive) | 8.55% (inactive) | -13.6% (inactive) | -1.89% (inactive) | -0.47% (inactive) | 81.2% (inactive) | 84% (inactive) | 1.03% (inactive) | 4.6% (inactive)
9 | Cc1ccc(C)n1-c1ccc(N2CCOCC2)cc1 | 104% (inactive) | 86.4% (inactive) | 77.9% (inactive) | -15.4% (inactive) | 93.4 | 77.9 | -6.35% (inactive) | -3.33% (inactive) | -10.4% (inactive) | -9.78% (inactive) | -7.18% (inactive) | 8.5% (active) | 8.6% (active) | 3.15% (inactive) | 7.34% (inactive)
10 | CCn1c(C(C#N)/C(=N\S(=O)(=O)c2cccs2)c2ccccc2)nc2ccccc21 (stereo not given) | 112% (inactive) | 96.2% (inactive) | 81.7% (inactive) | -12.6% (inactive) | 94.3 | 81.7 | 0.26% (inactive) | -1.15% (inactive) | -26.8% (inactive) | -15% (inactive) | -3.19% (inactive) | 87.4% (inactive) | 90.2% (inactive) | 1.55% (inactive) | 5.16% (inactive)
11 | CCOC(=O)N1CCN(C(=O)c2cnn(-c3ccccc3)c2NC(=O)c2ccccc2F)CC1 | 102% (inactive) | 98.8% (inactive) | 92% (inactive) | 12% (inactive) | 80 | 92 | -4% (inactive) | -0.73% (inactive) | 0.625% (inactive) | -2.95% (inactive) | -1.55% (inactive) | 99.4% (inactive) | 102% (inactive) | -0.065% (inactive) | 1.56% (inactive)
12 | Cn1c(C(=O)Nc2ccc3c(c2)OCO3)cc2c(=O)n(C)c3ccccc3c21 | 73% (inactive) | 72.6% (inactive) | 34.2% (active) | 7.56% (inactive) | 26.6 | 34.2 | -2.18% (inactive) | 2% (inactive) | -4.94% (inactive) | -3.57% (inactive) | -2.91% (inactive) | 92.4% (inactive) | 91.5% (inactive) | 3.22% (inactive) | 4.86% (inactive)
13 | COc1ccc(NC(=O)Nc2ccc(N3CCCC3=O)cc2)cc1OC | 126% (inactive) | 104% (inactive) | 104% (inactive) | 15.2% (inactive) | 89.1 | 104 | -4.93% (inactive) | -3.64% (inactive) | -1.9% (inactive) | 3.45% (inactive) | -3.97% (inactive) | 107% (inactive) | 93.8% (inactive) | 0.135% (inactive) | 0.87% (inactive)
14 | Cc1cc(C)n2c(SCC(=O)Nc3cc(C)on3)nnc2n1 | 91.5% (inactive) | 104% (inactive) | 101% (inactive) | 21.3% (inactive) | 79.2 | 101 | -4.19% (inactive) | 5.71% (inactive) | -7.78% (inactive) | -16.6% (inactive) | 1.73% (inactive) | 102% (inactive) | 97.2% (inactive) | 1.88% (inactive) | 3.63% (inactive)
15 | CCOC(=O)Nc1c(O)ccc2oc(C)c(-c3ccccc3)c12 | 102% (inactive) | 68.7% (inactive) | 99.8% (inactive) | 0.02% (inactive) | 99.8 | 99.8 | 0.26% (inactive) | 15.3% (inactive) | -15.4% (inactive) | -6.34% (inactive) | -2.89% (inactive) | 79.4% (inactive) | 80.9% (inactive) | 1.51% (inactive) | 3.9% (inactive)
16 | CCOC(=O)N1CCN(C(=O)CN(C2CCCCC2)S(=O)(=O)c2ccc(F)cc2)CC1 | 113% (inactive) | 97.3% (inactive) | 97.7% (inactive) | 5.98% (inactive) | 91.7 | 97.7 | -6% (inactive) | -4.36% (inactive) | -7.17% (inactive) | -5.59% (inactive) | 0.22% (inactive) | 99.8% (inactive) | 103% (inactive) | -0.815% (inactive) | 6.62% (inactive)
17 | O=C(CN1CCN(Cc2ccccc2)CC1)NCC1COc2ccccc2O1 (stereo not given) | 108% (inactive) | 110% (inactive) | 93.2% (inactive) | 6.56% (inactive) | 86.6 | 93.2 | -2.53% (inactive) | -4.73% (inactive) | -1.31% (inactive) | -5.58% (inactive) | -1.29% (inactive) | 93.6% (inactive) | 96.9% (inactive) | -0.145% (inactive) | 2.61% (inactive)
18 | CCN(CC)S(=O)(=O)c1ccc2c(c1)nc(SCn1nnc3ccccc3c1=O)n2CC | 74% (inactive) | 81.1% (inactive) | 83.2% (inactive) | 8.64% (inactive) | 74.6 | 83.2 | -4.93% (inactive) | -2.36% (inactive) | -1.67% (inactive) | -5.42% (inactive) | 2.88% (inactive) | 90.7% (inactive) | 103% (inactive) | 2.54% (inactive) | 7.57% (inactive)
19 | Cn1c(=O)c2c(nc(CN3CCc4ccccc4C3)n2Cc2cccc(Cl)c2)n(C)c1=O | 95% (inactive) | 45.5% (inactive) | 31.2% (active) | 12.7% (inactive) | 18.5 | 31.2 | -3.2% (inactive) | -1.33% (inactive) | -8.07% (inactive) | -5.74% (inactive) | -7.3% (inactive) | 42.6% (inactive) | 47.6% (inactive) | -0.785% (inactive) | 4.55% (inactive)
20 | O=C(CCC(=O)OCC(=O)c1ccccc1)NC1CCCCC1 | 68% (inactive) | 108% (inactive) | 101% (inactive) | 14.9% (inactive) | 86.1 | 101 | -7.33% (inactive) | -5.82% (inactive) | -6.58% (inactive) | -5.45% (inactive) | -0.49% (inactive) | 93.6% (inactive) | 95.6% (inactive) | -0.295% (inactive) | 5.37% (inactive)
21 | Cc1onc(-c2ccccc2)c1C(=O)NCc1cccnc1 | 102% (inactive) | 100% (inactive) | 99.4% (inactive) | 9.66% (inactive) | 89.7 | 99.4 | -3.33% (inactive) | 3.09% (inactive) | -14% (inactive) | -11.6% (inactive) | -1.32% (inactive) | 98.2% (inactive) | 95.8% (inactive) | 2.08% (inactive) | 1.71% (inactive)

Reference: PubChem BioAssay
